Only some compounds are listed: those with a hit (about 5.7% of all), similar ones and a draw of the others.
GLP-1R agonist = GLP-1 receptor (human) agonism. AID 624172. 380,000 tested, 0.007% active. HEK293 GLP-1R CRE-luciferase, luminescence, 4-6 h; cells express a hypersensitive GLP-1R form. Potency, µM (top dose mostly 45.6 µM), for the others: top-dose activation, most hits filed as activators; note: potency is the fitted concentration of half-maximal effect; % of control where 0% means no effect
Target sequence (P43220 whole entry, looked up): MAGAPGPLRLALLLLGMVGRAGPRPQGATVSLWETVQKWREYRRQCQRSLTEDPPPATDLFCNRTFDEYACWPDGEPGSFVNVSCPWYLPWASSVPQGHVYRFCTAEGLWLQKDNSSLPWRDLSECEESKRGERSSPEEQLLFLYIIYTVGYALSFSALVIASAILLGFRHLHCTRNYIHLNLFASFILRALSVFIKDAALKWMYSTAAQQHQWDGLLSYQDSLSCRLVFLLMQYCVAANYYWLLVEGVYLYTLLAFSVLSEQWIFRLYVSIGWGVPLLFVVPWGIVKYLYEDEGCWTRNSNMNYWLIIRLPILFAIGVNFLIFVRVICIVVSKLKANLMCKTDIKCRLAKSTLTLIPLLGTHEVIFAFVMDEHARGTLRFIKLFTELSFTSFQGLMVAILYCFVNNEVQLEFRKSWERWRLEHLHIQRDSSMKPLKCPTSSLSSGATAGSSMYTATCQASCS
ClpP mod = qHTS Assay for Activators of ClpP; ATP-dependent Clp protease proteolytic subunit (Bacillus subtilis (strain 168)), P80244; 340,000 tested, 1.9% active; Potency, µM (doses to about 57.5 µM), inactives show at the highest dose activity change, negative = active; purified B. subtilis ClpP, FRET peptide cleavage, 20 min; active = well fitted falling curve with a large enough effect; inconclusive = small, poorly fitted or top-dose-only effect; inactive = no such curve, though single readings can be large or run the other way; note: potency is the fitted concentration of half-maximal effect; the source files actives as falling curves though it sought activators and does not explain the sign; nearly all actives have a fitted effect of over 65% in size
Target sequence (P80244 whole entry, looked up): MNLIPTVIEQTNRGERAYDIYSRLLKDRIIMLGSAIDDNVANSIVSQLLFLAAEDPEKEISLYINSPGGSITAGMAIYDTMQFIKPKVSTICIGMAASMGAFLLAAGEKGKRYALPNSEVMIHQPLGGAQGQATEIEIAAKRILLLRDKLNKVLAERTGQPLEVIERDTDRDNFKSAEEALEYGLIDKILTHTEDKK
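Purified B. subtilis ClpP, 10 microg/mL final in Tris/HCl pH8 with KCl, BSA, glycerol and Tween-20, cleaved an Abz/nitrotyrosine-quenched decapeptide. Fluorescence (ex 320, em 430) was read at 0 and 20 min at room temperature. Delta was normalized to 5.8 microM ADEP and DMSO/no-enzyme controls.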
D3 ag = D3 dopamine receptor (human) agonism | P35462 | D3R DiscoveRx beta-arrestin cells, luminescence, 90 min | max activation, % | 410,000 tested, 0.58% active | AID 652048; in the data active = max activation above about 30%; note: 0% is about no effect
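Agonist mode: compounds and dopamine controls were applied to plated cells for 90 min at 37 degrees C after an overnight attachment at 1500 cells/well. Luminescent read-out followed 30 - 60 minutes at room temperature with DiscoveRx detection reagent.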
D3 antag = blocks the human D3 dopamine receptor. P35462. D3R cells, DiscoveRx beta-arrestin luminescence, antagonist mode; stronger effect = lower value. max response, negative = inhibition, %. 360,000 tested, 2.5% active. AID 652054; in the data active = max response below about -50%; inconclusive = no clear call, values can overlap the other calls; note: % is set by controls: 0 for no effect and ±100 for the full control effect
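Cells expressing the human receptor were seeded at 1500 cells/well, incubated overnight at 37 degrees C in 5% CO2, then exposed to library compounds with dopamine controls for 90 minutes at 37 degrees C before luminescent detection.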
HEK293 tox = cytotoxicity in counter-screen for GLP-1R inverse agonists. AID 624418. 410,000 tested, 0.13% active. Potency, µM (titrated, usually from 38.3 µM), for the others: at the highest dose activity change, negative = inhibition, usual class: inhibitors. HEK293 cAMP-luciferase reporter cells, luminescence, 24 h;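 note: loss of luciferase light is scored as toxicity; potency is the fitted concentration of half-maximal effect; % is set by controls: 0 for no effect and ±100 for the full control effect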
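A 23 nL compound transfer followed 12 hours of cell culture at 37 deg C; exposure then lasted 24 hr. Luciferase assay detection reagent was dispensed and plates read for luminescence after a 12 min room-temperature wait.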
GLP-1R inv ag = inverse agonists of human GLP-1 receptor | P43220 | HEK293 GLP-1R CRE-luciferase, luminescence, 24 h; GLP-1R form is constitutively active | Potency, µM (highest dose often 38.3 µM), without a hit: top-dose activity change, negative = inhibition, most hits filed as inhibitors | 410,000 tested, 1.6% active; note: potency is the fitted concentration of half-maximal effect; % is set by controls: 0 for no effect and ±100 for the full control effect; nearly all actives have a fitted effect of over 55% in size
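Inverse agonists were sought by their lowering of basal cAMP reporter luciferase output in HEK293 cells stably carrying constitutively active human GLP-1R, after 24 h compound treatment.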
The depositor's hits bear a star; i = inactive; u = inconclusive; x = no result given; [ ] = another dose, or the depositor's remark. Unless noted, calls come from the whole dose curve; as a rule, active = well fitted curve in the direction sought with a large enough effect; inconclusive = small, poorly fitted or top-dose-only effect, or another doubt; inactive = no such curve, though single readings can be large; an effect the other way counts as inactive or inconclusive.

SMILES | GLP-1R agonist | ClpP mod | D3 ag | D3 antag | HEK293 tox | GLP-1R inv ag
O=C1C2C(C(=O)N1/N=C/c1cc([N+](=O)[O-])c(O)cc1O)C1C=CC2C12CC2 (stereo unspecified) | 0% | x | -3 | u | 12% | 14%
CC(C)CC1NC(=O)N(CC(=O)NC2CCCc3ccccc32)C1=O (stereo unspecified) | -1% | 28µM* | 14 | -22 | 19% | -12%
COc1ccc(-c2nc(CCNC(=O)Cc3ccc(F)cc3)cs2)cc1 | x | 22µM* | -17 | x | 2% | u
Cc1cccc(CCN2CCN=C2Nc2ccccc2)c1 | 0% | -5% | -46 | -56* | -7% | 6%
CC1=C(C(N)=O)C(c2cccc(C)c2)n2nc(-c3cccc(C)c3)nc2N1 (stereo unspecified) | x | -6% | -10 | x | 4% | 10%
CC(C)CCN1CCC(CN2C(=O)C(=O)NC[C@@H]2CC(C)C)CC1 | -3% | -4% | -5 | u | 2% | 22%
CCN(CC)C(=O)c1cccc(-c2csc(C(O)c3cccc(OC)c3)n2)c1 (stereo unspecified) | -5% | 1% | -2 | 10 | 3% | -26%
Cc1[nH]c2ccccc2c1/C=N/NC(=O)c1cc(-c2ccccc2)n[nH]1 | 7% | x | -16 | 1 | u | u
O=C(COc1cccc(Oc2ccccc2)c1)Nc1ccc(SC(F)F)cc1 | -1% | -6% | -5 | 6 | -45% | 0%
CN1CCc2nc(SCC(=O)Nc3ccc(Cl)cc3)c(C#N)cc2C1 | 5% | -2% | -25 | -60* | 66% | -23%
COCCN1CCCC(CNCc2cn(C)nc2-c2ccc(Oc3ccccc3)cc2)C1 (stereo unspecified) | 16% | 0% | -2 | -21 | u | u
CC(C)(C)C(=O)N1CCN(C(c2ccccc2)c2ccccc2)CC1 | 1% | 0% | 4 | -9 | -8% | u
CCCN(CC(=O)Nc1ccccc1Br)CC(=O)Nc1ccc(F)c(F)c1F | 19% | 1% | 2 | 10 | -16% | u
CC(=O)N1c2ccc(S(=O)(=O)N3CCC(C(=O)NC4CCC(C)CC4)CC3)cc2CC1C (stereo unspecified) | 6% | 1% | 30* | 2 | -2% | 20%
Cc1ccccc1C(=O)N(Cc1sccc1C)C1CCS(=O)(=O)C1 (stereo unspecified) | x | -1% | 0 | x | 6% | -5%
CCN1CCCC(Sc2nc3c([nH]2)c(=S)n(C)c(=O)n3C)C1 (stereo unspecified) | 0% | u | -9 | 0 | u | 4.5µM*
COc1cc2nc(Cl)nc(NC(C)C)c2cc1OC | x | -15% | x | x | x | x
Cc1cc2ccccc2c[n+]1C1CCCCC1 | x | 4% | x | x | x | x
OC(C#CCN1CCCCC1)(c1ccccc1)c1ccccc1 | 13% | x | -22 | -79* | -11% | u
CCNC(=O)C(=O)Nc1ccc2c(c1)N(S(=O)(=O)c1cccs1)CCC2 | 2% | 1% | 4 | 9 | -5% | u
COc1ccc(C2=NN(c3ccccc3)C(c3ccc(OC)c(OC)c3)C2)cc1 (stereo unspecified) | 1% | 4% | -4 | -4 | 17% | -7%
CCN(CCNC(=O)C1CCN(Cc2nc(-c3ccc(Cl)cc3)oc2C)CC1)c1ccccc1 | -5% | 3% | -8 | -19 | u | 2.5µM*
Fc1ccc(Sc2nc(-c3ccccc3)nnc2C(F)(F)F)cc1 | -16% | -1% | -17 | -88* | -10% | -1%
O=C1c2ccccc2[C@@H]2Cc3csc[n+]3[C@H]12 | -8% | -3% | 2 | 5 | -1% | 22%
COc1ccccc1S(=O)(=O)N(C)C[C@@H]1OCc2cnnn2CCCC(=O)N([C@@H](C)CO)C[C@@H]1C | 8% | -1% | -4 | 19 | 14% | -4%
SMILES | GLP-1R agonist | ClpP mod | D3 ag | D3 antag | HEK293 tox | GLP-1R inv ag
CC(C)Oc1ccc(CCC(=O)N/N=C/c2ccc3c(c2)OCO3)cc1 | 1% | x | 6 | 16 | -14% | 7%
COC(=O)CC1(C(=O)OC)Oc2ccc(Br)cc2C(=O)N1c1ccc(Br)cc1Cl (stereo unspecified) | 14% | 0% | 9 | -1 | -41% | 10µM*
O=C(CCN1CCN(c2ccccc2)CC1)NNC(=O)c1cccc2ccccc12 | -3% | -3% | 53* | -15 | -19% | -24%
Cc1ccc2c(c1)-c1c(c(C(=O)N3CCN(c4cc(C)ccc4C)CC3)nn1C)CS2 | x | -1% | 2 | x | -14% | -11%
CCOC(=O)c1sc(NC(=O)CCN2CCN(C)CC2)c(C(=O)OCC)c1C | 14% | 0% | -13 | -26 | 3% | 11%
C=CCNC(=O)c1onc(CCl)c1C(=O)OC | -1% | -1% | 65* | 5 | u | u
CCN1CCN(c2nc(C)c3c(n2)CC(C)CC3=O)CC1 (stereo unspecified) | 8% | -3% | -33 | -12 | 18% | u
CC1CCCN(c2ncnc3c2cnn3-c2ccc(F)cc2)C1 (stereo unspecified) | x | -23% | 3 | x | -4% | 8.9µM*
CCOc1ccccc1CN1CCN(S(=O)(=O)CC)CC1 | 13% | -1% | -5 | -51* | 1% | 2%
S=C(Nc1ccc2c(c1)OCO2)NC1CCN(Cc2ccccc2)CC1 | -11% | 1% | -59 | -65* | -4% | -9%
Cc1ccc(CNC(=O)C2CCN(S(=O)(=O)c3ccc4c(c3)oc(=O)n4C)CC2)cc1 | -1% | 1% | -15 | x | -3% | -8%
Cc1ccc(CSc2nnc3c(n2)OC2(Nc4ccccc4-3)C(=O)Nc3ccc(F)cc32)cc1 (stereo unspecified) | 1% | 29% | -22 | u | -6% | 9%
COCCNC(=O)C(=O)N/N=C(\C)CC(=O)Nc1ccc(Cl)cc1Cl | -33% | 28µM* | -6 | 0 | -15% | u
CCN1CCN(CC(=O)N/N=C/c2cc(Br)cs2)CC1 | -6% | -8% | -4 | -53* | 1% | 1%
CCc1cc2c(CN3CCN(CC)CC3)cc(=O)oc2cc1O | -6% | 28µM* | -13 | -28 | i | -4%
COC(=O)[C@@]12CCCCN1[C@H](c1ccc(-c3ccc(F)cc3)c(OC)c1)[C@@H]1C(=O)N(C)C(=O)[C@@H]12 | -1% | -13% | 11 | 27 | -14% | 10µM*
COc1ccc(-c2ccc3oc(-c4ccsc4)c(-c4ccc(OC)cc4)c3c2)cc1 | 0% | u | -8 | 6 | -1% | 1%

Screens (PubChem)
